This is part of a sample that, as a whole, favours compounds with a hit. Of some 83,000 tested, about 20% had one in any assay.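 Assay: single dose, 48 h. Readout: percent growth (0 = no net growth; negative = cell death). Active: <10.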 A number with no mark means an inactive call. Calls of active or inactive are those of the source.

Holding throughout (test): NCI-60 one-dose screen, 48 h (100 = growth as untreated, 0 = no growth, -100 = all killed)
Common to all, as to settings: 10 µM unless noted

The subject of test [1] is HCT-15 colon.
Test [2] relates to HT29 colon.
Test [3] relates to SNB-75 CNS.
For test [4], the system named is SNB-19 CNS.
In test [5] the test system is U251 CNS.
Test [6] has as its system PC-3 prostate.
In test [7] the test system is SK-MEL-5 melanoma.
Test [8] deals with UACC-62 melanoma.
Test [9] relates to LOX IMVI melanoma.
In test [10] the test system is SK-MEL-28 melanoma.

`COc1cc(-c2cc(-c3ccc(Nc4ncnc5cc(Cl)ccc45)cc3)nc(N3CCCCC3)n2)cc(OC)c1OC`: the growth in test [1] was 99.5%; in test [2] it was 87.7%; in test [3], 108%; in [4] it was 100%; in [5], 98.9%; in test [6] it was 88.1%. The growth was 97.7% in test [7], 95.5% in test [8], 97.3% in test [9] and 108% in test [10].
`CCOC(=O)/C(C#N)=C(\C)CCc1ccccc1`: the growth in test [1] is 87.7%; in test [2], 98.6%; in test [3] it was 52.3%; in test [4] it was 104%; in [5], 96.4%; in test [6], 92.7%. Also, the growth in [7] is 98.4%; in test [8] it was 110%; in [9], 96.9%; in test [10], 97.7%.
Consider `NS(=O)(=O)c1ccc(CCN2C(=O)/C(=C\c3ccccc3)C=C2c2ccc(Cl)cc2)cc1`, for which the growth in [1] was 99.2%; in test [2], 107%; in test [3] it was 59.3%; in [4], 87%; in [5], 98.9%; in test [6], 90%. Also, the growth in [7] was 98.7%; in [8], 81.9%; in [9] it was 99.8%; in test [10], 101%.
For the compound `CCOc1cccc2c(NC(C)CCCN(CC)CC)c(C)cnc12` (stereo not given), the growth is 99.1% in [1]; 85.1% in test [2]; 67.9% in [3]; 102% in test [4]; 103% in test [5]; 85.9% in [6]. The growth in test [7] was 108%; in test [8], 108%; in test [9], 90.2%; in test [10], 126%.
`O=S(=O)(NCCCNc1nccc(-c2c(-c3cccc(F)c3)nc3occn23)n1)c1cccc2ccccc12`: the growth in test [1] is 29.2%; in test [2] it was 5.59% (active); in [3] it was 62.5%; in [4], 64.7%; in test [5], 49.8%; in test [6] it was 18.1%. For the same compound, the growth in test [7] is 27%; in test [8], 31.5%; in test [9] it was 35.3%; in [10], 64.9%.
As to `CC[C@]12C=CCN3CC[C@@]4(c5ccc(OC)cc5N(C)[C@H]4[C@@](O)(C(=O)OC)[C@@H]1OC(=O)CCC(=O)N[C@H](Cc1c[nH]c4ccccc14)C(=O)OC)[C@@H]32`, the growth was -24.1% [100 µM] (active) in [1]; 5.23% [100 µM] (active) in [2]; -68.8% [100 µM] (active) in test [3]; -51.2% [100 µM] (active) in test [4]; 3.72% [100 µM] (active) in test [5]; -15.8% [100 µM] (active) in [6]. Besides, the growth is -53% [100 µM] (active) in test [7], -61.1% [100 µM] (active) in test [8], -54.4% [100 µM] (active) in test [9] and -49.6% [100 µM] (active) in test [10].
Turning to `Cn1cc(-c2noc(-c3cn(C)c4ncccc34)n2)c2cc(Cl)ccc21`, the growth in [1] is 92.8%; in [2] it was 83.1%; in test [3], 101%; in test [4] it was 100%; in test [5], 95.6%; in test [6], 89.3%. Besides, the growth was 94.7% in test [7], 93.1% in [8], 93.4% in test [9] and 93% in [10].
In the case of `C#CCNC(=O)CC[C@@H](C)[C@H]1CC[C@H]2[C@@H]3CC[C@@H]4CC(=O)CC[C@]4(C)[C@H]3CC[C@]12C`, the growth was 1.91% [100 µM] (active) in test [1]; -25% [100 µM] (active) in test [2]; -58.3% [100 µM] (active) in test [3]; 14.8% [100 µM] in [4]; -43.4% [100 µM] (active) in [5]; -14.6% [100 µM] (active) in test [6]. Also, the growth in test [7] was -86.5% [100 µM] (active); in [8], -74% [100 µM] (active); in test [9], -71.6% [100 µM] (active); in [10] it was -84.4% [100 µM] (active).
`COc1ccc2nc3c(cc2c1)C(=O)CC(c1ccccc1)C3` (stereo not given): the growth was 24.8% in [1]; 9.97% (active) in test [2]; -9.09% (active) in [3]; 34.3% in test [4]; 45% in test [5]; 28.8% in [6]. For the same compound, the growth was 30.2% in test [7], 36.9% in test [8], 36.1% in test [9] and 54.6% in test [10].
Consider `O=C1/C(=C\c2cccn2Cc2ccccc2)c2ccccc2N1c1c(Cl)cccc1Cl`, for which the growth in [1] is 4.9% (active); in [2] it was 52.4%; in [3] it was 59.1%; in test [4], 79.7%; in [5], 74.8%; in test [6], 51.4%. Also, the growth is -5.28% (active) in test [7], 42% in test [8], 88.8% in test [9] and 98.4% in [10].
For `N#CC1C(=O)NC(c2ccccc2[N+](=O)[O-])c2sc3c(F)cccc3c21` (stereo not given), the growth is 87.8% in test [1]; 85.3% in test [2]; 82.6% in [3]; 70.8% in test [4]; 42.6% in [5]; 80% in test [6]. The growth in test [7] was 75.2%; in test [8], 9.47% (active); in [9], 91.4%; in test [10], 111%.
For the compound `CCOc1cc(/C=N\NC(=O)N/N=C/c2ccc(O)c(OCC)c2)ccc1O`, the growth was 28.7% in test [1]; 27.6% in test [2]; 0.378% (active) in test [3]; 39.8% in test [4]; 33.7% in [5]; 33% in test [6]. The growth in [7] was 11.5%; in [8], 26.2%; in [9], 42.6%; in test [10], 52.3%.

The values above are taken from PubChem BioAssay (NCI).
